JMJD2A Tudor = inhibitors of human JMJD2A Tudor domain; O75164; AlphaScreen JMJD2A-Tudor / H3K4me3 peptide binding; Potency, µM (highest dose often 114 µM), for the others: top-dose activity change, negative = inhibition, actives largely listed as inhibitors; AID 504339; actives 4.4% (n = 390,000); further: on the % scale 0 is the no-effect control and ±100 the full control effect; nearly all actives have a fitted effect of over 50% in size
G9a inh = blocks human histone lysine methyltransferase G9a; Q96KQ7; G9a H3K9 monomethylation, AlphaScreen, 2 h; Potency, µM (series often up to 102 µM), inactives show at the top dose activity, negative = inhibition, usual class: inhibitors; actives 8.8% (n = 350,000); further: on the % scale 0 is the no-effect control and ±100 the full control effect; nearly all actives have a fitted effect of over 75% in size
Target sequence (Q96KQ7 913-1193 limits assumed): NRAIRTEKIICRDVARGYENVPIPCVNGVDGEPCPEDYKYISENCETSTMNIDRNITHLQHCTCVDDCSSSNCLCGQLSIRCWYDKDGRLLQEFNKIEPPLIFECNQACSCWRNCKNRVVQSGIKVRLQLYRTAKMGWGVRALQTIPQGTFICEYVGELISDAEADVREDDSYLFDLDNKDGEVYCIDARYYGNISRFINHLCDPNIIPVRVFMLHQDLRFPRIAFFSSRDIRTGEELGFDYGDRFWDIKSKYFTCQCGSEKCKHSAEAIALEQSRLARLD
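AlphaScreen detection with an anti-monomethyl H3K9 antibody quantified product after a 2 h room-temperature reaction containing 500 nM biotinylated H3K9 peptide, 20 µM SAM and 20 nM enzyme, which had been preincubated 15 min with compound.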
Sfp inh = blocks B. subtilis Sfp PPTase activity | actives 3.5% (n = 310,000) | Potency, µM, without a hit: largest response in the series, negative = inhibition, usual class: inhibitors | AID 1490 | Q9F4F7 | Biochemical Sfp PPTase activity, qHTS;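 further: the enzyme is Sfp with the accession as filed and its product quenches rhodamine fluorescence; 0% = enzyme reaction without inhibitor and -100% = no enzyme wells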
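After 15 min at room temperature with compound, 15 nM Sfp received 5 uM rhodamine-CoA plus 12.5 uM BHQ-2-ybbR (50 mM Hepes pH 7.6, 10 mM MgCl2). Rate came from the fluorescence difference over 30 min, ex 525/em 598 nm.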
BAZ2B inh = inhibitors of human BAZ2B bromodomain; AlphaScreen BAZ2B-H3K14Ac peptide displacement; Potency, µM (top dose mostly 114 µM), inactives show at the top dose activity change, negative = inhibition, usual class: inhibitors; actives 4.4% (n = 360,000); further: on the % scale 0 is the no-effect control and ±100 the full control effect; nearly all actives have a fitted effect of over 60% in size
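AlphaScreen displacement: compounds (up to 110uM) incubated 30 min at room temperature with a preformed 50 nM BAZ2B/50 nM biotinylated H3K14Ac peptide complex in PBS pH 7.4 with Tween-20. Donor and acceptor beads at 10 ug/mL final added, 20 min light-protected before reading.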
HP1b chromo inh = HP1-beta chromodomain-methylated histone interaction inhibition; AlphaScreen HP1-beta / biotin-H3K9me3 peptide binding; Potency, µM (top dose mostly 114 µM), without a hit: at the highest dose activity change, negative = inhibition, usual class: inhibitors; actives 0.56% (n = 390,000); AID 540317; further: nearly all actives have a fitted effect of over 70% in size
Target sequence (P83916 whole entry, looked up): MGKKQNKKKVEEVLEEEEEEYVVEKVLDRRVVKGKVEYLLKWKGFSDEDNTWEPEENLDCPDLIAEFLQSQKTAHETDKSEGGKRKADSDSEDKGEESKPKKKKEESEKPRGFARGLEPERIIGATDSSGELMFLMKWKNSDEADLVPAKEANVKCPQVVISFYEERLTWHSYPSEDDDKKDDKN
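AlphaScreen: HP1-beta (50 nM) preformed 30 min with biotin-H3(1-18)K9me3 peptide (50 nM) in PBS pH 7.4, 0.01% Tween-20. Compound added for 30 min at RT, then streptavidin donor/nickel chelate acceptor beads (10 ug/mL) for 30 min.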
Active calls of the source: *; u = inconclusive; x = not tested or not shown; ! = not active in a repeat; [ ] = remark or other dose. The list is not random: actives were taken first. Their share in the collection is about 12%. The call rests on the fitted dose curve; in most records, active means well fitted curve in the direction sought with a large enough effect; inconclusive means small, poorly fitted or top-dose-only effect, or another doubt; inactive means no such curve, though single readings can be large; an effect the other way counts as inactive or inconclusive. Potency means the concentration at half of the fitted maximal effect.

SMILES | JMJD2A Tudor | G9a inh | Sfp inh | BAZ2B inh | HP1b chromo inh
NS(=O)(=O)c1ccc(NC(=S)NCc2ccc3c(c2)OCO3)cc1 | -12% | x | 20µM* | u | 3%
Cn1c2cc(S(C)=O)sc2c2cnn(Cc3cccc(N)c3)c(=O)c21 (stereo not given) | -23% | x | x | x | x
Cc1cc(C)cc(NC(=O)c2ncn(-c3ccccc3)n2)c1 | -7% | -9%[59 µM] | x | -13% | 21%
O=C(O)CNC(=O)c1ccc(OC(F)F)cc1 | -8% | -15%[59 µM] | 27% | -6% | 43%
Nc1c(C(=O)NC2CCCC2)sc2nc(-c3cccs3)ccc12 | -7% | -48%[2.33 µM] | 45µM* | 4% | 52%
COC(=O)c1cnc(NNS(=O)(=O)c2ccc(Cl)cc2)nc1C(F)(F)F | -6% | 35µM* | -2% | -5% | -14%
Nc1nc(Nc2ccccc2F)sc1C(=O)c1ccccc1 | u | 11%[0.501 µM] | -10% | 45µM* | -12%
N#C/C(=C/c1cccn1-c1cccc(C(=O)O)c1)c1ccc(F)cc1 | -35% | u | 19% | 50µM* | -2%
Cc1ccccc1OCCSc1nc2ccc(NC(=O)c3ccccc3)cc2s1 | -14% | 10%[59 µM] | x | 0% | 24%
Cc1nc(N)sc1-c1csc(Nc2ccc(Cl)cn2)n1 | u | 10µM* | 20µM* | u | u
COc1cc2c(cc1OC)-c1cc(=Nc3c(C)cc(C)cc3C)n(C)c(=O)n1CC2 | u | 21µM* | 71µM*! | x | -25%[57 µM]
Cc1ccc2oc(=O)c(/C=C(\O)c3ccccc3)nc2c1 | -23% | 7.9µM* | u | -32% | 61%
Nc1cccc(/C=C/c2ccncc2)c1 | -16% | 21%[12.7 µM] | 3% | -23% | 23%
Cc1oc(-c2cccc(Br)c2)nc1Cn1c(=O)cc(-c2ccccc2)c2c(C)nn(C)c21 | -4% | -2%[59 µM] | x | -5% | 52%
O=C(CSc1n[nH]c(=O)[nH]c1=O)N/N=C/c1ccccc1O | -17% | 15%[59 µM] | 31% | 2% | 19%
Cc1ccc(S(=O)(=O)/N=C2/NC(=O)/C(=C\c3cc(Br)cc(Br)c3O)S2)cc1 | 50µM* | 32µM* | u | 32µM* | u
CN1CCN(c2nc(-c3cccs3)cs2)CC1 | u | 35µM* | 56µM* | u | -15%
Nc1ccccc1Nc1ccncc1[N+](=O)[O-] | -8% | x | 16% | -36% | 14%
O=C(O)c1cccnc1SC1CC(=O)N(c2ccccc2)C1=O (stereo not given) | -16% | 56µM* | 15% | -27% | 68%
COc1ccc(N2C(N)=C(C#N)C(c3cccnc3)C3=C2CC(C)(C)CC3=O)cc1 (stereo not given) | -22% | 11µM* | 11% | -4% | 44%
CCOC(=O)c1c(NC(=O)c2ccc(C)cc2)sc2c1CC(C)(C)NC2(C)C | x | -4% | 16% | -2% | x
CN(CCCNC(=O)CCC(=O)N1CCOc2ccccc21)Cc1ccccc1 | -15% | x | 10% | 30% | 10%
Cc1ccc(C)c(OC(=O)CSc2nnc(-c3ccc4c(c3)OCO4)o2)c1 | -20% | -28%[59 µM] | x | -3% | 7%
CSC1=C(C#N)C(c2cccs2)CC(=O)N1C (stereo not given) | x | u | 1% | -2% | x
Cc1ccc(-c2nnc(Nc3ccc(C(N)=O)cc3)c3ccccc23)cc1S(N)(=O)=O | -1% | 5%[59 µM] | x | -7% | 31%
SMILES | JMJD2A Tudor | G9a inh | Sfp inh | BAZ2B inh | HP1b chromo inh
CCCC1(C)C(C#N)(C#N)C1(C#N)C#N | x | 8.9µM* | x | x | x
Cc1cccc(OCC(=O)OCC(=O)Nc2sccc2C(N)=O)c1 | 5% | x | x | x | 17%[57 µM]
O=C(Nc1ccc(Cl)cc1N1CCOCC1)C1CCCO1 (stereo not given) | -10% | -15% | 5% | 0% | 29%
O=C1[C@@H]2[C@H]3[C@H](O)[C@H](O)C/C(=N/OC[C@@H](O)COCc4ccco4)[C@H]3CC[C@H]2C(=O)N1c1ccc(F)cc1F | x | x | 13% | x | x
CCn1c(CNC(=O)c2ccc(OC)cc2)nnc1SCC(=O)Nc1cccc(C)c1 | -21% | 5%[59 µM] | x | -6% | 17%
CCc1nnc2n1N=C(c1ccc([N+](=O)[O-])cc1)CS2 | -5% | 35µM* | -14% | -5% | 37%
COC(=O)c1c(-c2ccc(C(C)(C)C)cc2)csc1NC(=O)C1C2CCC(O2)C1C(=O)O (stereo not given) | u | 1.8µM* | 11µM* | -12% | u
COc1cccc(NC(=O)CN(C)C(=O)c2ccc(N3CCCCC3)c([N+](=O)[O-])c2)c1 | u | 20%[12.7 µM] | x | u | -16%
O=C(O)/C(=C\c1ccco1)NC(=O)c1ccccc1 | -5% | -23%[59 µM] | -27% | -29% | 39%
O=C(NCCO)c1cccc2c1C(=O)c1ccccc1-2 | -7% | u | 1% | 21% | 31%
Cc1cc(C)c2nc(N3C(=O)C(O)=C(C(=O)c4ccco4)C3c3cccc(O)c3)sc2c1 (stereo not given) | u | -48%[2.33 µM] | x | u | -9%
CCCCc1nc2c(c3c1C[C@H](C)OC3)CN(C(=O)c1cc(I)ccc1F)CC2 | x | x | 12% | x | x
COc1ccc(CCNC(=O)Cn2nnc3ccccc3c2=O)cc1 | -10% | 71µM* | -2% | 12% | 20%
O=C(CSc1oc(-c2ccco2)nc1S(=O)(=O)c1ccc(Cl)cc1)NCC1CCCO1 (stereo not given) | u | 45µM* | -16% | -1% | 2%
COc1ccc(N2CCN(C(=O)c3cccc(S(=O)(=O)N4CCc5ccccc54)c3)CC2)cc1 | 40µM* | x | x | x | u
COc1cc(C(F)(F)F)c(C(=O)NCc2cccc(Cl)c2)cn1 | 10% | 79µM* | 9% | 4% | 46%
CCOC(=O)c1c(C)[nH]c(C)c1S(=O)(=O)N(C)CC(=O)Nc1cc(Cl)ccc1OC | -9% | -42%[59 µM] | x | -8% | 23%
COc1cc(/C=C2\C(=N)N3N=C(C)SC3=NC2=O)cc(Cl)c1OCCOc1ccc(NC(C)=O)cc1 | -6% | -2% | -8% | 79µM* | 14%
Cc1ccc(N=Cc2cc3c(cc2[N+](=O)[O-])OCO3)cc1[N+](=O)[O-] | u | x | x | x | -3%
CCC(CC)=N/N=C/c1c(O)n(CC)c2cc(C3=NNC(=O)CC3)ccc12 | -22% | 3.5µM* | u | -28% | 27%
